{"source": "the supplement of paper PMC6555819"}
{"tested_on": "VDR:RXRa (NR concentration 270 nM, RXRa partner concentration 90 nM)", "assay": "PBM binding z-score (relative to random genomic background probes); higher = stronger binding; sequences stand for … in GC…GCGATTGACAGCGTAGAATGAAGG", "experimental": "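Protein-binding microarray (Agilent 4x180K custom design, double-stranded 60-nt probes: 5' GC cap, 34-nt variable region, 24-nt constant primer region; full probe sequence given). Purified or IVT nuclear receptor:RXRα heterodimers (3:1 NR:RXRα, mostly 270:90 nM) or homodimers were incubated for 1 h in PBS with 2% milk and no ligand, then detected with Alexa488 antibodies. Fluorescence from o1-orientation probes (~5 replicates averaged) was converted to z-scores against 500 random hg19 background probes. Variable regions are seed direct-repeat (DR0–DR5) sites, all their single-nucleotide variants and half-site ablations.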"}
{"sequence": "TCATACAGGTAAACAGGTGAAAGTCCGTAAGTTA", "PBM binding z-score": 1.2}
{"sequence": "CATACAGAGTCAGCTAGGCCAGAGTAGGGACGGC", "PBM binding z-score": -0.518}
{"sequence": "TAGCCTAGGTCATTCAGGGGCCCGTATAGAAAGC", "PBM binding z-score": 2.51}
{"sequence": "CTCGAAAGGTCGGTTGAGGTGAGTCTACGGATAA", "PBM binding z-score": 2.45}
{"sequence": "ATCTCTAGGTTACCAAGTTCAGTGAATGCCGAAC", "PBM binding z-score": 5.85}
{"sequence": "TCCAGTTGGTCACGGAGGTCACACACGACGGGTA", "PBM binding z-score": 5.75}
{"sequence": "CAAACTTGGTCACGAAAGGTCAAAGTCGAATGAC", "PBM binding z-score": 5.37}
{"sequence": "CTCGAAAGGTCGGTTGAGGTGAATATACGGATAA", "PBM binding z-score": 2.79}
{"sequence": "TCGAATAGGTTAGGGGCATTCAGAATGGCGTCGA", "PBM binding z-score": 0.8}
{"sequence": "CCTAGCAGCCCAATCTGGGTCACTCAAGGCTTGA", "PBM binding z-score": 0.11}
{"sequence": "GATACAGGGTCAGGGCCAGAGTACGCGTATTGAT", "PBM binding z-score": 3.14}
{"sequence": "TCATATCGGTAATACAGGTGAAAGTCGGCATCTA", "PBM binding z-score": 0.66}
{"sequence": "CAAACTAGGTCACGAAAGGCCAAAGTCGAATGAC", "PBM binding z-score": 4.15}
{"sequence": "CAAACTAGGTCAAGGTCAACGTCGGTTTGTGCCA", "PBM binding z-score": 5.02}
{"sequence": "TTACCAAGGTGAGCTGAGGTCGGTGATCCAACTC", "PBM binding z-score": 1.26}
{"sequence": "CTCGAAAGGTCGTGCTCAGGTGTGTATACCAAAC", "PBM binding z-score": 3.31}
{"sequence": "CTACCAAGGTGAACACGGTCGTTGATTACTATTC", "PBM binding z-score": 3.01}
{"sequence": "TCTTGTAGATCAACCGGAGGTTAAGAAAGATCGA", "PBM binding z-score": 0.672}
{"sequence": "CCAACTGGGGCAGAAAGGTTACCATACCATCCGG", "PBM binding z-score": 0.976}
{"sequence": "TCTGCTAGGTCAACGATGGTCACCTAATCTGCTA", "PBM binding z-score": 2.19}
{"sequence": "ATCTCTAGGTAAGACTCAGTTCATTGAAGAACGC", "PBM binding z-score": 2.42}
{"sequence": "CGTCCAAGGTCAGCAGGTCAATGAAAGCGACGTG", "PBM binding z-score": 4.68}
{"sequence": "ATATGTAGGTTATCGAGTCATTCAGTTTGCGCAT", "PBM binding z-score": 1.72}
{"sequence": "ATCTCTAGGTAAAGATAGTTCAGTGACTGCAAAT", "PBM binding z-score": 1.05}
{"sequence": "TCTGCTAAGTCAGTTGGTCAGCTAACGAGCTGCC", "PBM binding z-score": -0.514}
{"sequence": "CAGACTAGGTCACGAAAGGTCAAAGTCGAATGAC", "PBM binding z-score": 6.8}
{"sequence": "GCTGCTAGGTCAGGTTGGACAGCTAACGGGTACG", "PBM binding z-score": 0.304}
{"sequence": "TAGACTAGGTCATGCGGGCCAGTATAGTGTCGGC", "PBM binding z-score": 2.46}
{"sequence": "GTACCAAGGAGAATAGGTCGTTGATGAGTAGGCG", "PBM binding z-score": 0.0366}
{"sequence": "TGTCAAAGTTCAAAGGTAACCTAAGTATCCACAC", "PBM binding z-score": 5.12}
{"sequence": "ACTCAAAGTTCATCTAGGTAACGTAAGATATGCT", "PBM binding z-score": 4.98}
{"sequence": "ACTAGCAGGCAAAGGGTCACTCAAGATTAGTCCG", "PBM binding z-score": 2.98}
{"sequence": "CATACAGGGTCAGCTAAGCCAGAGTAGGGACGGC", "PBM binding z-score": 2.69}
{"sequence": "TCTTGTAGAACAAAGGTTAAGAAAGCCGAAGCCT", "PBM binding z-score": 1.18}
{"sequence": "ATCGAAAGGTGGAGGTGAGTATAGAGAAAGGGAA", "PBM binding z-score": 0.346}
{"sequence": "CCGACTGGGGCATAAGGTTACCAAAAGCCAGCCC", "PBM binding z-score": 0.198}
{"sequence": "CGAACTAGGTCAGAACAGGGCAGTGAAGGATGAT", "PBM binding z-score": 0.903}
{"sequence": "ATACCAAGGTGATGGTGAGGTCGTTGATACTAAC", "PBM binding z-score": 3.28}
{"sequence": "CTCGAAAGGTCCTGCTCAGGTGAGTATACCAAAC", "PBM binding z-score": -0.0691}
{"sequence": "TCTCGGAGAACACGAAAGGTCAGAGCTCGACATC", "PBM binding z-score": 2.22}
